Compound activity deposited in PubChem by National Center for Advancing Translational Sciences (NCATS).
Cycloheximide cs: counter-screen for Shiga toxin inhibitors: cycloheximide protein synthesis inhibition; cell reporter, cycloheximide protein synthesis inhibition counterscreen; max response, %; actives 12% (n = 300,000); in the data active = max response mostly above about 13%, no sharp cut-off; inactive = mostly below about 14%; note: read at 38.3 µM for the half of the compounds with a filed dose
FMDV inh: blocks foot and mouth disease virus. FMDV antiviral cell-based qHTS. Potency, µM (series often up to 57.9 µM), hits mostly inhibitors. actives 1.2% (n = 410,000). AID 1159524; calls by dose curve; tested in HEK293T cells; note: read-out not given here; nearly all actives have a fitted effect of over 45% in size
LASV entry inh: Lassa virus entry inhibition | Lassa virus pseudotype entry inhibition, cell reporter | Potency, µM (doses to about 37.9 µM), actives largely listed as inhibitors | actives 1.2% (n = 300,000) | AID 540256; calls by dose curve; tested in HEK293 cells; note: nearly all actives have a fitted effect of over 50% in size
Shiga inhibitor: blocks Shiga toxin action in Vero cells. Vero cells, Shiga toxin protein synthesis inhibition reporter. inhibition, % at 38.7 µM. actives 9.2% (n = 290,000); in the data active = inhibition mostly above about 28%, no sharp cut-off; inactive = mostly below about 43%
Marburg entry inh: Marburg virus entry inhibition; Marburg virus pseudotyped entry inhibition, cell reporter; Potency, µM (doses to about 37.8 µM), usual class: inhibitors; actives 1.8% (n = 300,000); calls by dose curve; tested in HEK293 cells
HCV inhibitor: blocks hepatitis C virus; Huh7.5.1 HCVcc-Cre infection, luciferase reporter, 44 h; Potency, µM (series often up to 41.8 µM), usual class: inhibitors; actives 3.4% (n = 340,000); AID 651820; active = well fitted inhibition curve with a large enough effect; inconclusive = small, poorly fitted or top-dose-only effect, or another doubt; inactive = no such curve, though single readings can be large or run the other way
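HCVcc-Cre virus at an moi near 0.5 was added right after compound to cells cultured 4 h from seeding (1,000 cells/well). Luciferase activity was determined 44 h later, 15 min after substrate addition at RT.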
Hits are given with their value; 0 = inactive; ? = inconclusive; - = no result shown; + = active, no number; ! = repeats disagree. In the library only some 13% were active in any assay of this set; here they are far more common.

SMILES	Cycloheximide cs	FMDV inh	LASV entry inh	Shiga inhibitor	Marburg entry inh	HCV inhibitor
CC1(c2nnc(-c3ccccc3)o2)CC(c2ccc(F)cc2)=NO1 (stereo unspecified)	0	0	-	0	-	0
CCOc1cc(C2NC(=O)CCC2[N+](=O)[O-])cc(Br)c1OCC (stereo unspecified)	0	0	-	0	-	0
Nc1cccc2c1C(=O)N(C(=O)c1ccc(S(=O)(=O)N3CCCCCC3)cc1)C2=O	0	0	0	0	0	0
Cc1c(/C=N/NC(=O)C2(O)c3ccccc3-c3ccccc32)cnn1C	0	0	0	0	0	0
C/C(N)=C(/C#N)C(=O)CSc1cc(C)c2cc(C)cc(C)c2n1	0	0	0	0	0	10µM
C=CCn1c(SCCCc2ccccc2)nc2c1c(=O)[nH]c(=O)n2C	0	?	0	0	0	?
COC(=O)c1ccc(N=NN2CCCCC2)cc1	37.7	0	0	126.6	?	0
COC(=O)N1CCC2(CCCN(C(=O)Nc3ccc(OC)cc3)C2)CC1	-	0	-	-	-	-
Cc1cccc(C)c1Nc1nnc(SCC(=O)NCc2cccs2)s1	0	0	0	0	0	0
O=C(OCc1ccccc1F)c1cc([N+](=O)[O-])ccc1N1CCOCC1	-	0	0	-	?	10µM
COc1ccc(-c2nn3ncccc3c2-c2ccnc(Nc3cccc(C(F)(F)F)c3)n2)cc1	-	-	25µM	-	-	-
COc1ccc(OCc2cc(C(=O)NCC3CCCCO3)no2)c(Cl)c1 (stereo unspecified)	46	0	-	74	-	0
COc1ccccc1N1C(=O)N(C(C)=O)C2C1Nc1ccccc1N2C (stereo unspecified)	0	-	?	0	12µM	?
CCc1sc(C(C2C(=O)CC(C)(C)CC2=O)C2C(=O)CC(C)(C)CC2=O)cc1[N+](=O)[O-]	0	7.94µM	0	0	?	0
Cc1cccc(NC(=O)c2ccccc2Br)n1	0	0	-	0	-	0
O=C(NC1CCCCC1)Oc1ccccc1	30	0	0	0	0	0
Cc1cc(C)cc(Oc2coc3cc(O)ccc3c2=O)c1	0	0	-	-	-	0
O=c1ccc2c(ccc3ncccc32)o1	-	0	-	-	-	-
CN(C(=O)COC(=O)c1ccccc1C(=O)N(C)c1ccccc1)c1ccccc1	0	0	?	0	0	0
COc1ccccc1C(=O)Nc1ccc2[nH]ncc2c1	16	0	0	0	0	0
COc1cccc(/C=C(\C#N)c2nc3ccccc3[nH]2)c1OCC(=O)O	31	0	-	67	-	0
Cc1c(CCOC(=O)c2ccc(N3CCOCC3)c([N+](=O)[O-])c2)sc[n+]1CC#N	0	?	13µM	0	?	15.8µM
C[C@H](CO)N1C[C@H](C)[C@@H](CN(C)CC2CC2)Oc2c(NS(=O)(=O)c3ccccc3)cccc2C1=O	-	0	-	-	-	0
CCc1ccc2nc(N(CCCN(C)C)C(=O)c3ccc(S(=O)(=O)N4CCCc5ccccc54)cc3)sc2c1	0	?	12.6µM	0	?	?
COc1ccc(C(=O)N/N=C/c2ccc(N(C)c3ccccc3)cc2)cc1	-	31.6µM	-	-	-	7.08µM
SMILES	Cycloheximide cs	FMDV inh	LASV entry inh	Shiga inhibitor	Marburg entry inh	HCV inhibitor
O=C(N/N=C/c1ccco1)c1cc(-c2ccc3ccccc3c2)n[nH]1	18	0	?	0	13µM	0
COc1ccc2[nH]c(=O)c(CNc3ccccc3)cc2c1	43	0	?	73	0	0
Cc1ccc2nc(-c3cccs3)oc(=O)c2c1	0	0	0	0	0	0
Clc1ccc(-c2nc3ccccc3[nH]2)cn1	23	0	0	0	0	0
CC(=O)OCC(=O)Nc1ccc(SC(F)F)cc1	0	0	0	0	?	0
Cc1ncc(CSCC(=O)Nc2cc(C(F)(F)F)ccc2Cl)c(CO)c1O	0	0	0	0	0	0
O=C(c1oc(=O)c2ccccc2c1-c1ccccc1)N1CCN(C2CCCCC2)CC1	0	0	-	0	0	0
CCNC(=O)C1CCCN(Cc2cc(C(F)(F)F)ccc2Cl)CC1 (stereo unspecified)	-	0	-	-	-	-
Cc1cc(C)nc(CCNC(=O)c2cc(COc3c(C)cccc3C)on2)n1	16	0	?	0	?	?
O=C(O)C1CCN(C(=O)CCN2C(=O)S/C(=C\c3ccccc3)C2=O)CC1	0	0	-	0	-	0
Cc1ccc(NC(=O)C2=NNC(=O)CC2)cc1F	35	0	0	60	?	0
Cc1cc(C(=O)CSc2nnc(-c3cccc(F)c3)n2N)c(C)n1Cc1ccc2c(c1)OCO2	0	?	0	0	?	13µM
COc1cc(CNCc2ccccn2)ccc1OCc1ccc(Cl)cc1Cl	0	?	0	0	?	?
O=C(NCc1ccco1)c1ccccc1-c1nc(-c2ccccc2)no1	0	0	0	0	0	?
FC(F)(F)c1cnc(N2CCCN(C(=S)Nc3ccccc3)CC2)c(Cl)c1	0	?	?	0	?	?
Cc1cccc(C(=O)Oc2ccc(/C=N/NC(=O)c3ccc(O)cc3)cc2)c1	25	?	?	0	0	0
C/C(=N/Oc1nc(C)cc(C)n1)c1ccccc1	19.2	0	0	0	0	0
C=C1CCC(O)C2(C)CCC3C(C)C(=O)OC3C12O (stereo unspecified)	0	0	0	0	0	0
Clc1ccc(-c2nc3ccccn3c2CN2CCOCC2)cc1	21	0	0	25	0	0
COc1ccc(C(=O)OCn2nnc3ccccc3c2=O)cc1OC	0	0	0	0	?	0
Cc1cc(-c2ccc(C)c(S(=O)(=O)N(C)c3ccc(C)c(C)c3)c2)on1	-	39.8µM	0	-	-	-
C=CCN(C(=O)C1=NN(C2CCS(=O)(=O)C2)C(=O)CC1)c1nc(-c2ccc([N+](=O)[O-])cc2)cs1 (stereo unspecified)	38	0	?	0	?	?
COc1ccccc1CN(Cc1nc2ccccc2c(=O)[nH]1)C(=O)Nc1cccc(C)c1	19.3	-	0	44.1	?	0
COc1ccc(CN2CCN(C(=O)c3ccc(S(=O)(=O)NCc4ccco4)cc3)CC2)cc1	-	?	?	-	0.316µM	?
COc1ccccc1CNC(=O)CCc1c(C)c2cc3c(C)coc3cc2oc1=O	-	0	0	-	0	-
SMILES	Cycloheximide cs	FMDV inh	LASV entry inh	Shiga inhibitor	Marburg entry inh	HCV inhibitor
O=C(O)c1ccc(NC(=O)c2ccc(Cl)cc2)c(NC(=O)c2ccc(Cl)cc2)c1	0	0	?	-	0	0
CCOC(=O)c1c(NC(=S)Nc2ccc(OCC)cc2)sc2c1CCN(C)C2	18.4	0	0	0	?	?
CNC(=S)Nc1ccc(Nc2ccccc2)cc1	20	0	0	0	0	0
COc1ccc(-n2nc(C(C)=O)c(=O)[nH]c2=O)cc1	0	0	?	0	0	0
COc1ccccc1CC(=O)Nc1nc(-c2ccc(F)c(F)c2)cs1	26	0	?	44	?	10µM
CCOc1ccc(CNc2ccc3c(c2)nc(C)n3C)cc1	25	0	0	+	?	?
O=C(Nc1ccccn1)C12CC3CC(CC(C3)C1)C2	0	0	0	0	0	0
O=C(Nc1cccnc1)c1ccccc1-c1nc(-c2ccccc2F)no1	0	0	0	0	?	?
CN(C)CCCN(C(=O)c1ccc(S(=O)(=O)N(C)Cc2ccccc2)cc1)c1nc2cc3c(cc2s1)OCO3	0	0	-	0	-	?
